# Laboratory results reported in PubChem BioAssay (NCI).
# This is part of a sample that, as a whole, favours compounds with a hit. Of some 83,000 tested, about 20% had one in any assay.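 How to read the values: 0–100, growth inhibition (40 = 60% inhibited); 0, no net growth; -100 to 0, cell death (-40 = 40% of starting cells died; -100 = all dead).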 Values without a mark were called inactive. Active and inactive are the calls of the source. How the source made its calls: active means growth percent below 10; inactive means the rest.
# Columns and labels:
# Assay in all cases: NCI-60 one-dose screen, 48 h (100 = growth as untreated, 0 = no growth, -100 = all killed)
# Settings in all cases: 10 µM unless noted
# [1] = system: NCI-H23 lung
# [2] = system: NCI-H226 lung
# [3] = system: NCI-H322M lung
# [4] = system: HOP-62 NSCLC
# [5] = system: NCI-H460 lung
# [6] = system: NCI-H522 lung
# [7] = system: A549/ATCC NSCLC
# [8] = system: 786-0 renal
# [9] = system: COLO 205 colon
# [10] = system: DU-145 prostate
# [11] = system: K-562 leukemia
# [12] = system: MALME-3M melanoma
# [13] = system: MDA-MB-231 breast
# [14] = system: RXF 393 renal
# [15] = system: SF-268 CNS
# [16] = system: SF-295 CNS
# [17] = system: SF-539 CNS
# [18] = system: UACC-257 melanoma
# [19] = system: M14 melanoma
# [20] = system: HCT-15 colon
SMILES,growth [1],growth [2],growth [3],growth [4],growth [5],growth [6],growth [7],growth [8],growth [9],growth [10],growth [11],growth [12],growth [13],growth [14],growth [15],growth [16],growth [17],growth [18],growth [19],growth [20]
C[C@]12CC[C@@H]3c4ccc(O)c([N+](=O)[O-])c4CC[C@H]3[C@@H]1CC[C@@H]2NS(=O)(=O)c1cccc(Br)c1,28%,62.4%,53.8%,78.3%,20%,-50.4% (active),19%,42.8%,101%,52.7%,8.39% (active),31.1%,26.7%,10.4%,36.2%,53.2%,67.5%,49.1%,43.4%,26.7%
CCOc1cc(-c2ccc[nH]2)[nH]c1/C=C1\N=C(C)C(C(=O)OC)=C1C,-59.4% (active),-61.9% (active),-61.8% (active),-58% (active),-79.4% (active),-50.1% (active),-47.1% (active),-50.2% (active),-78.6% (active),-65.5% (active),-55.4% (active),-61.1% (active),-62.6% (active),-72.5% (active),-55.7% (active),-69.8% (active),-66.7% (active),-56.7% (active),-59.9% (active),-27% (active)
NCCCc1nnc(CCC(=O)c2nc3ccccc3[nH]2)o1,98.3%,108%,97.3%,112%,115%,103%,106%,103%,111%,115%,98.5%,82.2%,89.8%,116%,115%,98.4%,101%,113%,109%,90%
Cc1cc(NC(=O)Nc2cccc3ccccc23)no1,92.9%,108%,105%,103%,101%,91%,96.9%,96.4%,154%,118%,92.4%,101%,112%,99.6%,108%,103%,97.2%,105%,107%,95.2%
COc1ccc2nccc(/C=C/c3ccnc4ccc(OC)cc34)c2c1,104%,131%,120%,114%,100%,112%,66.1%,105%,119%,104%,52.5%,146%,114%,37.4%,71.3%,129%,106%,153%,110%,101%
O=C(Nc1ccc(C2=NCCCN2)cc1)Nc1ccc(C2=NCCCN2)cc1,67.4%,75%,94.5%,101%,88.8%,80.1%,99.9%,84.3%,128%,103%,76.1%,104%,112%,106%,96.8%,92.2%,80.1%,96.1%,92.7%,106%
O=C(O)c1ccc(NC(=O)c2ccc(Nc3ccnc(C(F)(F)F)c3)cc2)cc1,98.4%,100%,121%,103%,113%,103%,103%,103%,101%,106%,94.1%,103%,109%,97.9%,98%,108%,104%,99.6%,107%,92.1%
COc1cc(NC(=O)c2cc3ccccc3cc2O)c(OC)cc1Cl,-19.3% (active),13.5%,-3.14% (active),-29.6% (active),3.33% (active),-30.1% (active),5.74% (active),-5.13% (active),41.6%,25.6%,-2.3% (active),-23.7% (active),18.5%,20.9%,27.3%,8.57% (active),7.7% (active),-22.2% (active),4.56% (active),13.8%
